Source: the supplement of paper PMC7366291
Structures can show the parent of a compound that is named as a salt. ± gives the standard deviation or the standard deviation of the averaged measurements.

Columns and labels:
Settings in all cases: 25 µM; exposure: 24-48 hpf
[1] = system: Danio rerio Tg(wt1b:EGFP) embryo, pronephros; test: glomerular separation, fold change vs DMSO control; higher = glomeruli further apart (abnormal)
Outline: (§1)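 Features are reported as fold changes against the mean of same-day DMSO-treated embryos. Before that, values more than 2 SD away from the feature mean were excluded. The embryos, dechorionated Tg(wt1b:EGFP) zebrafish, had been exposed from 24 to 48 hpf at 28.5°C to 25 μM compound in 0.5% DMSO in HEPES-buffered E3 with 0.003% PTU, and distances and angles came from 16 manually set points on maximum projections of dorsal pronephros images in Fiji.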

[2] = system: Danio rerio Tg(wt1b:EGFP) embryo, pronephros; test: glomerular width (mean of left and right), fold change vs DMSO control; higher = wider glomerulus
Outline: as §1

[3] = system: Danio rerio Tg(wt1b:EGFP) embryo, pronephros; test: fraction of imaged embryos annotated as normal kidney; higher = less nephrotoxic; extreme values may be limits of the assay
Outline: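 Tricaine-anaesthetised Tg(wt1b:EGFP) zebrafish larvae were oriented dorsally in agarose-filled 96-well plates, and their pronephroi were recorded by widefield fluorescence at 470 nm in 10 z-slices. Before this, the dechorionated embryos had been exposed in 12-well plates to 25 μM compound in 0.5% DMSO and 5 mM HEPES-buffered E3 with 0.003% PTU, from 24 to 48 hpf at 28.5°C. Maximum projections were annotated manually for each embryo, and the read-out is the fraction per treatment classed as normal kidney.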

[4] = system: Danio rerio Tg(wt1b:EGFP) embryo, pronephros; test: pronephric angle neck segment to proximal convoluted tubule (mean of left and right), fold change vs DMSO control; higher = larger pronephric angle
Outline: as §1

Compound	glomerular separation [1]	glomerular width [2]	fraction of imaged embryos annotated as normal kidney [3]	pronephric angle neck segment [4]
CC(C)(O)c1ccccc1CC[C@@H](SCC1(CC(=O)O)CC1)c1cccc(/C=C/c2ccc3ccc(Cl)cc3n2)c1 [Montelukast]	0.861 ± 0.26	0.925 ± 0.047	0.833	1.04 ± 0.026
Fc1ccc(C(c2ccc(F)cc2)N2CCN(C/C=C/c3ccccc3)CC2)cc1 [Flunarizine dihydrochloride]	1.22 ± 0.69	0.932 ± 0.0099	0.364	0.937 ± 0.017
CCCCC[C@H](O)/C=C/[C@H]1[C@H](O)CC(=O)[C@@H]1CCCCCCC(=O)O [Alprostadil]	1.21 ± 0.52	0.867 ± 0.036	0.75	1.09 ± 0.047
CC1CCc2c(N3CCC(O)CC3)c(F)cc3c(=O)c(C(=O)O)cn1c23 (configuration not stated) [Nadifloxacin]	1.13 ± 0.33	1.01 ± 0.031	0.917	1.04 ± 0.029
CCCC(=O)Nc1ncnc2c1ncn2[C@@H]1O[C@@H]2COP(=O)(O)O[C@H]2[C@H]1OC(=O)CCC [Bucladesine sodium salt]	0.912 ± 0.4	0.933 ± 0.04	0.917	0.9351 ± 0.0021
CN1[C@@H]2CC[C@H]1C[C@@H](OC(=O)C(O)c1ccccc1)C2 (mixture of isomers) [Homatropine hydrobromide (R,S)]	0.957 ± 0.29	1.06 ± 0.015	0.75	0.9643 ± 0.0018
CC(=O)Nc1ccc(O)cc1 [Acetaminophen]	0.86 ± 0.31	0.987 ± 0.037	1	0.9829 ± 0.0034
CN(C)CCOC1=Cc2ccccc2Sc2ccc(Cl)cc21 [Zotepine]	0.933 ± 0.24	0.983 ± 0.065	0.75	1.08 ± 0.11
